# According to publication PMC8384837, “Expanding the binding specificity for RNA recognition by a PUF domain”:
# Columns and labels:
# Assay in all cases: yeast three-hybrid, YBZ-1, SC-Leu-His + 0.5 mM 3-AT, 4 days
# Settings in all cases: tags: N-Gal4 AD-HA kept; label: inside an RPR1-promoter hybrid RNA with tandem MS2 sites; ssRNA
# PUM1 PUF domain R3-LSG = PUM1 PUF domain R3-LSG (Homo sapiens, UniProt Q14671 828-1176, C935L;R936S;Q939G)
# How it was run: (§1)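 Pumilio-1 PUF domain libraries, randomized at the three base-contacting residues of each repeat, were co-expressed with matching RNA elements from a centromeric plasmid in strain YBZ-1, which carries a LexA–MS2 coat fusion and a HIS3 reporter. Transformants grew for four days on SC-Leu (input) or on SC-Leu-His + 0.5 mM 3-AT (selection), and the repeat regions were PCR-amplified and Illumina-sequenced. The interaction score is the log change in variant frequency from input to selection. That logarithm is base 2, with a pseudocount of 1 where a variant was absent.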
# PUM1 PUF domain R3-LST = PUM1 PUF domain R3-LST (Homo sapiens, UniProt Q14671 828-1176, C935L;R936S;Q939T)
# PUM1 PUF domain R3-LST, sequence (Q14671 828-1176 C935L/R936S/Q939T): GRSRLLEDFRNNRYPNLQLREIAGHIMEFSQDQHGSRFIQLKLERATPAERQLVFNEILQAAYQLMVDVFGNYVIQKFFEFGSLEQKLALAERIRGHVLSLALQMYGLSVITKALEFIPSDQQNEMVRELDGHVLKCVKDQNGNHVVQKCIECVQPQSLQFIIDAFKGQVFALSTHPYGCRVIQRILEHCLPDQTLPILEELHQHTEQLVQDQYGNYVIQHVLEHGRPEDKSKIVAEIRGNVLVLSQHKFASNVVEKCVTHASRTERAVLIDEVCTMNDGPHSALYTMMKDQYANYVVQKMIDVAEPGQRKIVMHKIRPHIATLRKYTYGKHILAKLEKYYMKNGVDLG
# How it was run: as §1
# PUM1 PUF domain R3-SPT = PUM1 PUF domain R3-SPT (Homo sapiens, UniProt Q14671 828-1176, C935S;R936P;Q939T)
# How it was run: as §1
# PUM1 PUF domain R3-RIA = PUM1 PUF domain R3-RIA (Homo sapiens, UniProt Q14671 828-1176, C935R;R936I;Q939A)
# PUM1 PUF domain R3-RIA, sequence (Q14671 828-1176 C935R/R936I/Q939A): as the sequence (Q14671 828-1176 C935L/R936S/Q939T) above, with L108R, S109I, T112A counted along it
# How it was run: as §1
# PUM1 PUF domain R8-PWQ = PUM1 PUF domain R8-PWQ (Homo sapiens, UniProt Q14671 828-1176, N1122P;Y1123W)
# How it was run: as §1
# PUM1 PUF domain R6-VWV = biological target: T1, PUM1 PUF domain R6-VWV (Homo sapiens, UniProt Q14671 828-1176, N1043V;Y1044W;Q1047V)
# T1 sequence: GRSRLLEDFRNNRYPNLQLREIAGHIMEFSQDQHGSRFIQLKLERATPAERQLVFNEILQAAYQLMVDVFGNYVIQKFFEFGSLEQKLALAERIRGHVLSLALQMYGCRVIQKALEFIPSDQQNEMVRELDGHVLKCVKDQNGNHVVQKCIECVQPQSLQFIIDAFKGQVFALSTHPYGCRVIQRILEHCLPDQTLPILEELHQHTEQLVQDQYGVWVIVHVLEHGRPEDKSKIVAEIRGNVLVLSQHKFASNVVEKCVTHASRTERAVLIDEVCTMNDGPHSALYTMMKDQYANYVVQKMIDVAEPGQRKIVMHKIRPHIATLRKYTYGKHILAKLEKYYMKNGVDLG
# How it was run: as §1
# PUM1 PUF domain R4-DFG = PUM1 PUF domain R4-DFG (Homo sapiens, UniProt Q14671 828-1176, N971D;H972F;Q975G)
# How it was run: as §1
# PUM1 PUF domain R4-GPR = PUM1 PUF domain R4-GPR (Homo sapiens, UniProt Q14671 828-1176, N971G;H972P;Q975R)
# How it was run: as §1
# PUM1 PUF domain R4-NQQ = PUM1 PUF domain R4-NQQ (Homo sapiens, UniProt Q14671 828-1176, H972Q)
# How it was run: as §1
# PUM1 PUF domain R7-VSR = PUM1 PUF domain R7-VSR (Homo sapiens, UniProt Q14671 828-1176, S1079V;N1080S;E1083R)
# How it was run: as §1
# PUM1 PUF domain R5-KAN = PUM1 PUF domain R5-KAN (Homo sapiens, UniProt Q14671 828-1176, C1007K;R1008A;Q1011N)
# PUM1 PUF domain R5-KAN, sequence (Q14671 828-1176 C1007K/R1008A/Q1011N): as the sequence (Q14671 828-1176 C935L/R936S/Q939T) above, with L108C, S109R, T112Q, C180K, R181A, Q184N counted along it
# How it was run: as §1
# PUM1 PUF domain R5-RAS = PUM1 PUF domain R5-RAS (Homo sapiens, UniProt Q14671 828-1176, C1007R;R1008A;Q1011S)
# PUM1 PUF domain R5-RAS, sequence (Q14671 828-1176 C1007R/R1008A/Q1011S): as the sequence (Q14671 828-1176 C935L/R936S/Q939T) above, with L108C, S109R, T112Q, C180R, R181A, Q184S counted along it
# How it was run: as §1
# PUM1 PUF domain R2-RQC = PUM1 PUF domain R2-RQC (Homo sapiens, UniProt Q14671 828-1176, N899R;Y900Q;Q903C)
# PUM1 PUF domain R2-RQC, sequence (Q14671 828-1176 N899R/Y900Q/Q903C): as the sequence (Q14671 828-1176 C935L/R936S/Q939T) above, with N72R, Y73Q, Q76C, L108C, S109R, T112Q counted along it
# How it was run: as §1
# PUM1 PUF domain R8-NWF = PUM1 PUF domain R8-NWF (Homo sapiens, UniProt Q14671 828-1176, Y1123W;Q1126F)
# PUM1 PUF domain R8-NWF, sequence (Q14671 828-1176 Y1123W/Q1126F): as the sequence (Q14671 828-1176 C935L/R936S/Q939T) above, with L108C, S109R, T112Q, Y296W, Q299F counted along it
# How it was run: as §1
# PUM1 PUF domain R8-SYK = PUM1 PUF domain R8-SYK (Homo sapiens, UniProt Q14671 828-1176, N1122S;Q1126K)
# PUM1 PUF domain R8-SYK, sequence (Q14671 828-1176 N1122S/Q1126K): as the sequence (Q14671 828-1176 C935L/R936S/Q939T) above, with L108C, S109R, T112Q, N295S, Q299K counted along it
# How it was run: as §1
# PUM1 PUF domain R1-KKS = PUM1 PUF domain R1-KKS (Homo sapiens, UniProt Q14671 828-1176, S863K;R864K;Q867S)
# PUM1 PUF domain R1-KKS, sequence (Q14671 828-1176 S863K/R864K/Q867S): as the sequence (Q14671 828-1176 C935L/R936S/Q939T) above, with S36K, R37K, Q40S, L108C, S109R, T112Q counted along it
# How it was run: as §1
# PUM1 PUF domain R3-LSG, sequence (Q14671 828-1176 C935L/R936S/Q939G): as the sequence (Q14671 828-1176 C935L/R936S/Q939T) above, with T112G counted along it
sequence,measurement,setting,value
GGCUAGAACUAGUGGAUCCCCCGGCGCCCGGCGGCUCGAGCCCGGGUAAGUGUAAGUAGUCUGCAUGCCGCCGGGCGCCAUGCCUGCAGGUCGACUCUAGAAAACAUG,binding signal,PUM1 PUF domain R3-LSG,2.82 log2 enrichment (interaction score)
same,binding signal,PUM1 PUF domain R3-LST,3.44 log2 enrichment (interaction score)
GGCUAGAACUAGUGGAUCCCCCGGCGCCCGGCGGCUCGAGCCCGGGUAAGUGUAAUUAGUCUGCAUGCCGCCGGGCGCCAUGCCUGCAGGUCGACUCUAGAAAACAUG,binding signal,PUM1 PUF domain R3-LSG,1.48 log2 enrichment (interaction score)
same,binding signal,PUM1 PUF domain R3-SPT,1.18 log2 enrichment (interaction score)
same,binding signal,PUM1 PUF domain R3-LST,2.71 log2 enrichment (interaction score)
same,binding signal,PUM1 PUF domain R3-RIA,3.43 log2 enrichment (interaction score)
GGCUAGAACUAGUGGAUCCCCCGGCGCCCGGCGGCUCGAGCCCGGGUAAGUGUAAAUAGUCUGCAUGCCGCCGGGCGCCAUGCCUGCAGGUCGACUCUAGAAAACAUG,binding signal,PUM1 PUF domain R8-PWQ,3.79 log2 enrichment (interaction score)
same,binding signal,PUM1 PUF domain R6-VWV,1.13 log2 enrichment (interaction score)
same,binding signal,PUM1 PUF domain R4-DFG,5.83 log2 enrichment (interaction score)
same,binding signal,PUM1 PUF domain R3-SPT,2.13 log2 enrichment (interaction score)
GGCUAGAACUAGUGGAUCCCCCGGCGCCCGGCGGCUCGAGCCCGGGUAAGUGUACAUAGUCUGCAUGCCGCCGGGCGCCAUGCCUGCAGGUCGACUCUAGAAAACAUG,binding signal,PUM1 PUF domain R4-GPR,2.58 log2 enrichment (interaction score)
same,binding signal,PUM1 PUF domain R4-DFG,2.96 log2 enrichment (interaction score)
GGCUAGAACUAGUGGAUCCCCCGGCGCCCGGCGGCUCGAGCCCGGGUAAGUGUAUAUAGUCUGCAUGCCGCCGGGCGCCAUGCCUGCAGGUCGACUCUAGAAAACAUG,binding signal,PUM1 PUF domain R4-GPR,0.87 log2 enrichment (interaction score)
same,binding signal,PUM1 PUF domain R4-NQQ,2.71 log2 enrichment (interaction score)
GGCUAGAACUAGUGGAUCCCCCGGCGCCCGGCGGCUCGAGCCCGGGUAAGUGAAAAUAGUCUGCAUGCCGCCGGGCGCCAUGCCUGCAGGUCGACUCUAGAAAACAUG,binding signal,PUM1 PUF domain R6-VWV,4.54 log2 enrichment (interaction score)
GGCUAGAACUAGUGGAUCCCCCGGCGCCCGGCGGCUCGAGCCCGGGUAAGUUUAAAUAGUCUGCAUGCCGCCGGGCGCCAUGCCUGCAGGUCGACUCUAGAAAACAUG,binding signal,PUM1 PUF domain R7-VSR,3.33 log2 enrichment (interaction score)
GGCUAGAACUAGUGGAUCCCCCGGCGCCCGGCGGCUCGAGCCCGGGUAAGUGUCAAUAGUCUGCAUGCCGCCGGGCGCCAUGCCUGCAGGUCGACUCUAGAAAACAUG,binding signal,PUM1 PUF domain R5-KAN,5.42 log2 enrichment (interaction score)
same,binding signal,PUM1 PUF domain R5-RAS,3.03 log2 enrichment (interaction score)
GGCUAGAACUAGUGGAUCCCCCGGCGCCCGGCGGCUCGAGCCCGGGUAAGUGUUAAUAGUCUGCAUGCCGCCGGGCGCCAUGCCUGCAGGUCGACUCUAGAAAACAUG,binding signal,PUM1 PUF domain R5-RAS,3.24 log2 enrichment (interaction score)
GGCUAGAACUAGUGGAUCCCCCGGCGCCCGGCGGCUCGAGCCCGGGUAAGUGUAAAGAGUCUGCAUGCCGCCGGGCGCCAUGCCUGCAGGUCGACUCUAGAAAACAUG,binding signal,PUM1 PUF domain R2-RQC,4.25 log2 enrichment (interaction score)
GGCUAGAACUAGUGGAUCCCCCGGCGCCCGGCGGCUCGAGCCCGGGUAAGCGUAAAUAGUCUGCAUGCCGCCGGGCGCCAUGCCUGCAGGUCGACUCUAGAAAACAUG,binding signal,PUM1 PUF domain R8-NWF,2.16 log2 enrichment (interaction score)
same,binding signal,PUM1 PUF domain R8-SYK,4.29 log2 enrichment (interaction score)
GGCUAGAACUAGUGGAUCCCCCGGCGCCCGGCGGCUCGAGCCCGGGUAAGUGUAAAUUGUCUGCAUGCCGCCGGGCGCCAUGCCUGCAGGUCGACUCUAGAAAACAUG,binding signal,PUM1 PUF domain R1-KKS,5.1 log2 enrichment (interaction score)
